In PubChem BioAssay (NCI) one finds growth data, which are given here for eight compounds.

About 83,000 compounds went through this panel and 20% of them were active in at least one assay; those are over-represented in the sample as a whole.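 Negative percent growth values reflect cell death: -40 means 40% of the cells present at the start died, and -100 means all died.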 A number with no mark means an inactive call. The source made the active and inactive calls. The calls were made as follows: active = growth percent below 10; inactive = the rest.

Common to all, as to experiment: NCI-60 one-dose screen, 48 h (100 = growth as untreated, 0 = no growth, -100 = all killed)
Common to all, as to conditions: 10 µM unless noted

In assay [1] the test system is DU-145 prostate.
For assay [2], the system named is K-562 leukemia.
For assay [3], the system named is MALME-3M melanoma.
In assay [4] the test system is MDA-MB-231 breast.
Assay [5] deals with RXF 393 renal.
Assay [6] concerns SF-268 CNS.
Assay [7] concerns SF-295 CNS.
The subject of assay [8] is SF-539 CNS.
Assay [9] deals with UACC-257 melanoma.
Assay [10] has as its system M14 melanoma.
Assay [11] concerns HCT-15 colon.
Assay [12] relates to HT29 colon.
Assay [13] has as its system SNB-75 CNS.
The subject of assay [14] is SNB-19 CNS.
Assay [15] has as its system U251 CNS.
For assay [16], the system named is PC-3 prostate.
Assay [17] deals with SK-MEL-5 melanoma.
Assay [18] relates to UACC-62 melanoma.
The subject of assay [19] is LOX IMVI melanoma.
Assay [20] relates to SK-MEL-28 melanoma.

`Nc1nc(N)c2c(n1)NC(c1cccc(Nc3ccnc4cc(C(F)(F)F)ccc34)c1)CC(c1ccccc1)=N2` (stereo not given): the growth in assay [1] was 71.9%; in assay [2], 13.5%; in assay [3] it was 67%; in assay [4], 58.5%; in [5], 44.9%; in assay [6], 52.3%. In addition, the growth was 50.1% in [7]; 77.1% in assay [8]; 69% in assay [9]; 30.2% in [10]; 23.7% in assay [11]; 8.53% (active) in [12]. Also, the growth in [13] is 48.1%; in [14], 64.4%; in [15] it was 36.5%; in [16], 39.2%; in assay [17], 21.9%; in [18], 73.8%. In addition, the growth is 45.6% in assay [19] and 84% in assay [20].

With `C=CN(C(=O)N1CCN(c2cc3c(cc2F)c(=O)c(C(=O)O)cn3C2CC2)CC1)c1nc(-c2ccc(OC)cc2)cs1`, the growth in assay [1] is 30.9%; in assay [2], 21.9%; in assay [3], 42.7%; in assay [4], 22.1%; in [5] it was 20%; in [6], 29.6%. Further, the growth was 11.8% in assay [7]; 25.8% in assay [8]; 26.9% in assay [9]; 32.1% in [10]; 13.6% in assay [11]; 15.4% in [12]. In addition, the growth in [13] was 23.6%; in [14], 19.2%; in [15], 13.4%; in assay [16] it was 16.4%; in assay [17] it was -7.22% (active); in assay [18], 16.4%. In addition, the figures for the growth in [19] and in assay [20] were 1.92% (active) and 45.7%, respectively.

Consider `O=C(C1=Cc2cc3ccccc3n2Cc2cnnn21)c1ccc(O)cc1`, for which the growth in [1] was 89.9%; in assay [2], 11%; in assay [3], 57.8%; in assay [4], 75.5%; in [5], 59%; in assay [6] it was 71.9%. The growth is 56.9% in [7]; 61.5% in assay [8]; 84% in assay [9]; 24.9% in assay [10]; 37.3% in assay [11]; 27.3% in [12]. Besides, the growth in assay [13] was 31%; in assay [14] it was 63.2%; in assay [15] it was 53.5%; in assay [16], 62.4%; in assay [17], 54.2%; in [18] it was 32.9%. Further, the growth in assay [19] is 50.6%; in assay [20], 66.8%.

With `Cc1nn(-c2ccccc2)c(N)c1N=C1NC(=O)/C(=C/c2ccc(Br)cc2)S1`, the growth in assay [1] is 96.4%; in [2], 58.8%; in assay [3], 93.8%; in assay [4] it was 86%; in [5], 151%; in [6], 81.6%. Also, the growth in assay [7] is 87.2%; in [8] it was 83.4%; in assay [9], 111%; in assay [10], 89.9%; in assay [11] it was 81.5%; in [12], 106%. In addition, the growth in assay [13] is 85.2%; in assay [14], 73.5%; in assay [15] it was 77.1%; in assay [16] it was 74%; in [17] it was 99%; in [18] it was 77.6%. For the same compound, the results for the growth in [19] and in [20] were 90.4% and 94.5%, respectively.

`Nc1nc(N)c2c(n1)NC(c1ccc(Cl)cc1)C1CCc3ccccc3C1=N2` (stereo not given): the growth in assay [1] was 64.1%; in assay [2], 31%; in assay [3], 19.6%; in assay [4], 76.8%; in [5] it was 83.3%; in [6] it was 72.3%. Moreover, the growth is 20.7% in assay [7]; 54.3% in assay [8]; 58.2% in assay [9]; 70.4% in [10]; 45.9% in assay [11]; 41.9% in assay [12]. Moreover, the growth in [13] is 62.1%; in assay [14], 76.1%; in assay [15], 51.1%; in [16] it was 51.6%; in assay [17] it was 7.87% (active); in assay [18], 55.2%. The growth in assay [19] was 56.8%; in assay [20] it was 91.3%.

Consider `CC(=O)c1ccc(Nc2nccc(-c3ccc4ccccc4c3)n2)cc1`, for which the growth in assay [1] is 105%; in assay [2] it was 59.6%; in [3] it was 101%; in [4], 102%; in assay [5], 85.1%; in [6], 93.6%. The growth in assay [7] was 100%; in assay [8] it was 100%; in assay [9], 104%; in [10] it was 97.6%; in [11] it was 85.7%; in assay [12], 91.4%. The growth in assay [13] was 91.8%; in [14], 94.9%; in assay [15], 95.5%; in [16] it was 91.5%; in [17], 97.6%; in assay [18], 88%. Also, the growth in assay [19] was 99%; in [20] it was 107%.

As to `C=C1C(=O)O[C@H]2[C@H]1CC/C(COC(=O)/C=C\C(=O)NCc1ccc(Cn3c(=O)sn(CCCCC)c3=O)cc1)=C\CC[C@@]1(C)O[C@@H]21`, the growth was 49.2% in [1]; 12.6% in assay [2]; 52.4% in [3]; 71.4% in [4]; 74.9% in [5]; 92.5% in assay [6]. For the same compound, the growth is 101% in [7]; 78.7% in [8]; 75.8% in [9]; 43.9% in [10]; 38.8% in assay [11]; 41.3% in [12]. Besides, the growth in assay [13] was 110%; in [14] it was 94.8%; in assay [15] it was 84.4%; in assay [16] it was 81.9%; in assay [17], 106%; in [18], 70.1%. The growth in assay [19] is 62.6%; in assay [20], 91.1%.

For the compound `COc1cc(C(=O)c2c(-c3ccccc3)oc3c(OC)cccc23)cc(OC)c1OC`, the growth in assay [1] was 6.56% (active); in [2], 12.3%; in [3], 42.2%; in [4], -0.456% (active); in assay [5], -3.42% (active); in [6], 30.1%. The growth in [7] was 2.79% (active); in [8], -26.1% (active); in assay [9], 71.1%; in assay [10] it was 3.87% (active); in assay [11], 5.88% (active); in assay [12], 8.2% (active). The growth was 7.41% (active) in assay [13]; 25% in assay [14]; 14.2% in [15]; 17.2% in [16]; -42.3% (active) in assay [17]; 30.2% in [18]. Further, the growth in assay [19] was 12.2%; in [20], 59.9%.
